Columns and labels:
ETS1 [1] = target: T1, ETS1 (UniProt P14921); assay: ETS1 binding intensity (PBM fluorescence), ETS1 alone (arbitrary fluorescence units); higher = stronger binding; conditions: ETS1 concentration 1 nM; RUNX1 concentration 0 nM
T1 sequence: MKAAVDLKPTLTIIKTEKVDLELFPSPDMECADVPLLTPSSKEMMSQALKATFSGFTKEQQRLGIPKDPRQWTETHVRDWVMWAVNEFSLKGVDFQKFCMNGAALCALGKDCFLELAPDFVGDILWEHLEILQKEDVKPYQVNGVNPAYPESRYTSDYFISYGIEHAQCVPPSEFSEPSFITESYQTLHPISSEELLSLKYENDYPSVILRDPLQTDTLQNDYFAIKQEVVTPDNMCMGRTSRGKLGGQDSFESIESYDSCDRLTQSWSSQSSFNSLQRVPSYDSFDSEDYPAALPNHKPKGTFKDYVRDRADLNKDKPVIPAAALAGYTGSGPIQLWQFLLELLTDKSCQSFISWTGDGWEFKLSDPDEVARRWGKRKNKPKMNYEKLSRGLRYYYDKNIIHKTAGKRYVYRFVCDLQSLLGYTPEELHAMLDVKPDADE

ETS1 [2] = target: T1, ETS1; assay: ETS1 binding intensity (PBM fluorescence) in presence of RUNX1, normalised to ETS1-only experiment (arbitrary fluorescence units); higher = stronger binding; conditions: ETS1 concentration 1 nM; RUNX1 concentration 25 nM

| Sequence | ETS1 binding intensity (ETS1 [1]) | ETS1 binding intensity (ETS1 [2]) |
| --- | --- | --- |
| CTTTCGCTTCCTTTCCCCGCCTCTTAGTCCCGCAGA | 464 | 363 |
| GAGCAGCGGGAGGAAGCTGCGGCGCGCAGAGCAGAG | 534 | 486 |
| GGAGCGGCGGAAGGGAGCTTGCGGCGGGAGGCTGAA | 423 | 485 |
| CCAGGATGTAGTTTGGCCACTATTGAGTGGTTTGTT | 448 | 502 |
| CTCTGAAGGAAGTGATGTTAGACGGCTGTGGGTGGT | 545 | 785 |
| CAGTTCCAGGAAGCAGCCCCAAGCTTGTGGCCCTGA | 526 | 305 |
| GACCCATTTCCTGGCTCAGGAGCCCACAGCCCTGGG | 464 | 404 |
| CAAGCCACTTCCTTTCTTGCTCCCACAACCTGTGTT | 579 | 471 |
| AAAGGGAAGTTGGCGGGAGTTCAAAACCACCGGGGC | 347 | 494 |
| TGGATGGCGGCGGATACTGCCCATGCCGCAAGGCCG | 464 | 532 |
| CTTCCTTCCCTTCCTTCTGCTCCCTCCCACAGCCGC | 519 | 436 |
| AAAGGGCAGACTTCCCTGCCCACATCTCTGCTCCTG | 462 | 359 |
| GTTTCAGTATTTCCTGGTGCGGCGTACCACACCTAC | 620 | 566 |
| TGGGAAGGGTGAGGAGGAAGCGGTGGCCTTGCTCTG | 604 | 604 |
| TTTGCACACATCCTGGCCTCCGCCTGACCACCTCCT | 483 | 586 |
| TCGCTTCCTGCTCCACTTCTCGGCGCCCACATCTCC | 514 | 523 |
| TGACTCACCTTCCTGTAGGTTGGTTTTCTGCATATC | 472 | 308 |
| CTCCCACGCTCCCCTTCCGGCCCCGCAGCGCTGTGA | 804 | 746 |
| CTTCAGGGGTGGGGCTTCCTGCCGCAGAGCCGCCTT | 543 | 557 |
| CTGCAGACAGGAGGATGTGGGCTTGCGCGCAAACAG | 675 | 745 |
| CCGCCCACTTCCGTGTGGCCGCCGATTGGTTTTGCC | 491 | 516 |
| GTAAAAGGAAGTAAAGGCTTGGCCGGGCGCGGTGGC | 569 | 411 |
| CAGCAAGCGTCCAGGAAGTGTGTGGGGGAGGTGTGG | 2010 | 1920 |
| GAAGTGATGTTAGACGGATGTGGGTGGTGCCTCCGG | 1620 | 2790 |
| ACACCGCTCAGGAAGACAAAGCCACACCTCACACCG | 457 | 356 |
| TTGCGTCACGTCCGGCCTGCGAGTTACCGCCCACTC | 690 | 603 |
| CCTGACTCTGGGTTTCCTCCCAGCCACAGACACCTG | 459 | 412 |

| Sequence | ETS1 binding intensity (ETS1 [1]) | ETS1 binding intensity (ETS1 [2]) |
| --- | --- | --- |
| AAGATGCCCCCTTCCGCTGGAAAGCGGTAATGCCCA | 724 | 705 |
| GACTGAGATTTCCTGCCAGCAACCACATGGCTTGTC | 512 | 577 |
| TGTTTACTTCCTGGAGGCACTTTGGTTTTTCTTTCT | 490 | 325 |
| ACAGTTTCCTTGCTGTGATGTCAGCCCCCGCCGCAG | 709 | 682 |
| TGGCTTCCTGTCTGTCCTTCATCAGCCCACAGAGGC | 517 | 529 |
| TGAAGGGACGGAAGGGACAGAACTTGCGGGAGGCAC | 497 | 416 |
| CCGAGACACATGGGATGTGGGCGGGAGGAGGAATTG | 715 | 941 |
| TGGTTAAGCAGTGCAGGATGTGGGCTGCACTGCTAA | 2590 | 3930 |
| TAGTCCGCTACAGGAAGGTGGTCATCCTCGGATACC | 1110 | 1170 |
| GTCAGGAAACACATAGTTGTGTTTAACCTCAGGAAA | 466 | 399 |
| GAGTGGGGGTGGGGAGGAAGCCACAGGGCCGGGCTG | 624 | 771 |
| CCATGCGCTGCTTCCTTCCACTTACCGCCCTCGCAC | 523 | 331 |
| GGTCCAGGAAGACGTCAAGGGCTTGGTTTTGTAAAC | 505 | 448 |
| AAAAAATGGAGGAAGTTACCTCCAGTGGTTTTGTGA | 751 | 1310 |
| CTAAGTGCTCTTCCTGCCAACCTGTGGGCGCCTGGC | 559 | 686 |
| GATCTGCTTGGCTTCCTGTGGTCGCTGACTCACAGT | 905 | 1010 |
| CTCTCTGGGCGGAAGGAACGCGGTCACCCTGAGAAA | 547 | 968 |
| CTATATCACATCCTTTCTCTGACCGCGCTGACTTCG | 452 | 481 |
| CCAACACGGATACAAAAAATATCTCTCTACCACACT | 476 | 531 |
| GCGCCAGTCACCGTTTCCTGTGGTTTGCTGCCCGCC | 1790 | 3010 |
| TAGAAAAGGAAGCAGGGTAGGTGTGGTATCTGGGTC | 587 | 575 |
| GCCACCGTATTTCCGCGTTTTTCGCGGTAGGCGGGA | 465 | 576 |
| CAGAGGCCCGGCCTCTTCCGCCACAACTCCGGCCCG | 492 | 356 |
| AGCCAGGAAATCCGCACCTACACAGCCCAACCACAG | 582 | 435 |
| AAGCCCTAGAGGAAATTAGTACGTAACCACCTTCTG | 540 | 844 |
| TAGGCCGGAAAGCACCACCGTCCTCCCGCAGGCCGC | 455 | 386 |
| GTCGGGAAGTAGGCGGGGTGACGTGTGGTTGACGAG | 426 | 546 |

| Sequence | ETS1 binding intensity (ETS1 [1]) | ETS1 binding intensity (ETS1 [2]) |
| --- | --- | --- |
| ACAGGAAGTGAGGCTGTGAGGAGTTTGTGGTGTGTA | 2080 | 4960 |
| TCAGGAAGTGGTGTGACCAGCATGTGAACCGCGGCA | 681 | 1110 |
| ACTTACTTCCCGACGTCACAGCCTCCGACACCACAG | 471 | 423 |
| GGGGGAATGTAGGAAGTATCATCGCCCACAAGAAAG | 644 | 807 |
| ACAGGTTCAGGAAGCGGCCGTGGTTGTTAGTGGTGT | 718 | 639 |
| AGCTGCGGAGCATCCGCTGCGGTCCTCGCCGAGACC | 450 | 453 |
| CAGCTGCCTCCAGGAAGCGGTAAGTGACTCTGGTGG | 1150 | 1660 |
| GGGGCCCCGGATGCACTGAGCGGCTGCGGCGCGGCT | 613 | 642 |
| CGCCGGTCCCATATCCTTTCTGCGGGGTGAGCAGCA | 465 | 431 |
| AGCCCTCTGCAACTTCCCGGCCCCACAGCCCCACCC | 678 | 575 |
| GGGGCGCTGCGCAGGAAGCCGCAGTCCCTCTGCGGA | 930 | 1210 |
| CTCGGAGCGGAACTACTAGGGTGGTTTCTCCTGAGG | 464 | 336 |
| GACCTGACAACATCCTGGCGCAGTGGGTTGGCCCTG | 496 | 420 |
| GTCTTGTACCCTAGAGGATGTGGTAGCCCTAAATAA | 1060 | 2290 |
| GGAGCAGGAAGCGTCGCCGGGGGGCCCACAAGGGTA | 528 | 614 |
| GAACCCCAAGTTCCGGCTGGCACTGCGGCGGAGCCT | 452 | 299 |
| TGAGGAAGTGTAAGTCACAATAAGAAGCCACATATA | 564 | 519 |
| CGTTATTTCCGGGGCTGGGTTAACGCAGCGGTTCCA | 631 | 692 |
| GGGAGGAAGTGTGAAGGGACTTTTGTGGTGAGTGAT | 549 | 910 |
| GTCCCCCTTCCGGCTGCAGGTTGAGGTTTGGAACCT | 511 | 560 |
| ACAGCGCCTCTTCCTGCTCTACCACATCTGATGTCC | 512 | 352 |
| GTACGCTCTTCACTTCCCGTACCCGCGCCCGGCAGG | 609 | 634 |
| CAGCTAGAGGAAGCGCTTCGCCCGCGAACCACAGGG | 375 | 705 |
| GGGCAGGTGCGGATGCCGAGGAGAGTGGTCACCTCG | 449 | 435 |
| CAGGCCTGTGATTTCCTCTGAGTGGTTTTCTTGGCC | 465 | 401 |
| GCGCAAGGCGCTTCCTCCCCCGCAGCGCGAGCCCCA | 477 | 435 |

Source: the supplement of paper PMC10681739
